The source of these data is PubChem BioAssay AID1851 (National Center for Advancing Translational Sciences (NCATS), 2009).

Several values for one entry are separate records, joined by “and”; a condition that tells them apart may be missing. Equal values may be shown once. In all, about 16,000 compounds went through this assay and about 2,600 (16%) were called active. Inconclusive results (about 20%) are left out. Calls follow the shape of the dose curve; as a rule, active = well fitted curve in the direction sought with a large enough effect; inconclusive = small, poorly fitted or top-dose-only effect, or effect the other way; inactive = no such curve, though single readings can be large or run the other way. Only a selection was taken, and actives are over-represented in it overall. More than one record can exist for a structure, and the calls need not agree.

The term AC50 denotes the midpoint of the concentration-response curve, whichever way the signal moves.
% is scaled to controls: 0 for no effect and ±100 for the full control effect.

The target in this assay is Cytochrome P450 2D6 (Homo sapiens) (UniProt P10635). In words: Cytochrome panel assay with activity outcomes. The note with it: recombinant CYP, pro-luciferin dealkylation, luminescence, p450-cyp2d6; series mostly up to 57.1 µM.
Chain of Cytochrome P450 2D6 (Homo sapiens) (P10635 whole entry, looked up): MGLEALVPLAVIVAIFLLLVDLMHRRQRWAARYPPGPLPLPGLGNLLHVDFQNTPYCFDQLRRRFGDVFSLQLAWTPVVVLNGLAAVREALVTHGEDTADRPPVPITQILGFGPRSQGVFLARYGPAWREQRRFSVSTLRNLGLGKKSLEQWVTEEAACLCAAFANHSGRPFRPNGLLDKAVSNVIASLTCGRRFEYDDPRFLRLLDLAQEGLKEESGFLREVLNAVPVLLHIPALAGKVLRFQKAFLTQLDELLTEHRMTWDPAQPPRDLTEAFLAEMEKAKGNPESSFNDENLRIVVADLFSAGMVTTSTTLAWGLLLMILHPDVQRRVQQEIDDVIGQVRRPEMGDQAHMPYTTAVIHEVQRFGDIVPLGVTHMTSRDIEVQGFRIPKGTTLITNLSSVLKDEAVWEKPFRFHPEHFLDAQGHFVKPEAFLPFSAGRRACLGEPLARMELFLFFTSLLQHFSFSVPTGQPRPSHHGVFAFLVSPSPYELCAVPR
`C=C1[C@@H](O)C2C=CC[C@H](C)C(=O)[C@@](C)(O)C=C[C@@H](OC(C)=O)[C@@]23C(=O)N[C@H](Cc2ccccc2)[C@@H]3[C@@H]1C` (stereo not given in full): the AC50 result is “inactive”. The same measure, in the same setting: in the case of `CCNC(=O)[C@@H]1O[C@@H](n2cnc3c(N)ncnc32)[C@H](O)[C@H]1O` it was “inactive”; in that of `CC[C@@H](C)[C@H]1O[C@]2(CC[C@@H]1C)C[C@@H]1C[C@H](C/C=C(/C)[C@H](O[C@@H]3C[C@H](OC)[C@H](O[C@@H]4C[C@H](OC)[C@@H](O)[C@H](C)O4)[C@H](C)O3)[C@@H](C)/C=C\C=C3CO[C@@H]4[C@H](O)C(C)=C[C@@H](C(=O)O1)[C@]34O)O2` (tested in a mixture with another compound), “inactive”; in that of `COc1ccc(C(=O)c2c(C)n(CCN3CCOCC3)c3cc(I)ccc23)cc1`, “inactive”. On the same count and under the same terms, in the case of `O=S1(=O)N(CCN2CC=C(c3c[nH]c4cc(F)ccc34)CC2)c2cccc3c2N1CCC3` it was 0.2 µM (active). Turning to `C[C@H](N)[C@H](O)c1ccc(O)c(O)c1`, the AC50 result was “inactive”. The same measure, in the same setting: in the case of `CN1CCN(c2ccc3ccccc3n2)CC1` it was “inactive”. Regarding `O=C(Nc1ccc(Cl)cc1C(=O)c1ccccc1)c1ccco1`, the AC50 entry was “inactive”. Same read-out and setting: the value for `CCOC(=O)c1ncn2c1CN(C)C(=O)c1cc(F)ccc1-2` was “inactive”; that for `COc1ccc2c(c1)C13CCCC[C@@H]1C(C2)N(C)CC3` (stereo not given in full) was 3.98 µM (active).

Consider `CC(C)CC(=O)C[C@H](O)C(Cl)(Cl)Cl`, for which the activity, negative = inhibition is 2.83% [at 11.4 µM] (inactive).

Turning to `CS(=N)(=O)CC[C@H](N)P(=O)(O)O` (stereo not given in full), the activity, negative = inhibition was -6.15% [at 11.4 µM] (inactive). Still for that read-out and setting: the value for `O=C(O)C[C@H]1NCc2cc3ccccc3nc21` was 3.21% [at 11.4 µM] (inactive). `C[C@H](N)[C@@H](O)c1ccccc1`: the AC50 result was “inactive”. As for `Clc1ccc(C2=CCC[C@H]3CC[C@@H]2N3)cn1`, the AC50 result was “inactive”. The same measure, in the same setting: the value for `CC(C)C[C@H]1C(=O)N2CCC[C@@H]2[C@@]2(O)O[C@](NC(=O)[C@@H]3C=C4c5cccc6[nH]cc(c56)C[C@@H]4N(C)C3)(C(C)C)C(=O)N12` was “inactive”; that for `COCOc1ccc(Br)cc1C(=O)/C=C\c1ccc2c(c1)OCO2` was 3.16 µM (active).

In the case of `C[N+]1([O-])[C@@H]2CC[C@H]1CC(OC(=O)[C@@H](CO)c1ccccc1)C2` (stereo not given in full), the activity, negative = inhibition was 9.36% [at 25.6 µM] (inactive).

`CN1Cc2c(ccc3c2OCO3)[C@@H]2[C@@H](O)Cc3cc4c(cc3[C@@H]21)OCO4`: the AC50 was 0.2 µM (active). The same measure, in the same setting: in the case of `CCOC(C(=O)OCCCN(CC)CC)(c1ccccc1)c1ccccc1` it was 2 µM (active). With `C[N+]1(C)CCN(c2ccccc2)CC1`, the AC50 entry is “inactive”.

`CN1CCN(c2ccc([N+](=O)[O-])c(N/N=C3\CN4CCC3CC4)c2)CC1`: the AC50 entry is “inactive”. As to `O=c1[nH]cnc2[nH]cc(CN3CCCCC3)c12`, the activity, negative = inhibition is 7.9% [at 11.4 µM] (inactive).

For the molecule `O=C(/C=C\c1ccc(Cl)cc1)N[C@@]12CCC(=O)[C@@H]3Oc4c(O)ccc5c4[C@@]31CCN(CC1CC1)[C@@H]2C5`, the concentration at half-maximal activity (AC50) is 5.01 µM (active). In the case of `c1csc(CN2CCC3(CCNCC3)CC2)n1`, the AC50 result is “inactive”. Turning to `CCCN1CCC[C@@H]2Cc3[nH]ncc3C[C@H]21`, the AC50 entry was “inactive”.

As to `COc1ccc(C(=O)OC2C[C@H]3CC[C@@H](C2)N3C)cc1OC` (stereo not given in full), the half-maximal activity concentration (AC50) was 1 µM (active). Take `O=c1[nH]oc2c1CCNC2`: the AC50 result was “inactive”.

On to `COC(=O)c1c(C)ccc2c(O)c3c(cc12)C(=O)c1c2c(cc(O)c1C3=O)[C@@]1(C)O[C@@](C)(O2)[C@@H](O)[C@H](N(C)C)[C@H]1O`, for which the activity, negative = inhibition was -17.5% [at 11.4 µM] (inactive). As for `COc1ccn(C)c(=O)c1C#N`, the AC50 result is “inactive”. For `C[C@]12CC[C@H]3c4ccc(O)cc4CC[C@@H]3[C@H]1CC[C@@H]2OP(=O)(O)O`, the activity, negative = inhibition was 11.2% [at 11.4 µM] (inactive).

`O=C(O)CC[N+](=O)[O-]`: the AC50 entry was “inactive”.

For the molecule `N[C@H](CCCCCP(=O)(O)O)C(=O)O`, the AC50 result is “inactive”. As for `CCCCc1ccc(C(=O)O)nc1`, the AC50 entry was “inactive”. For `Cc1c(C(=O)c2ccc3ccccc3c2)c2cccc3c2n1[C@H](CN1CCOCC1)CO3`, the AC50 result was “inactive”. Turning to `C[C@]12N[C@@H](Cc3ccccc31)c1ccccc12`, the half-maximal activity concentration (AC50) result is “inactive and 79.4 nM (active) and 5.01 µM (active)”. The same measure, in the same setting: in the case of `COc1cccc(-c2nc(CS(=O)CC(=O)N3CCC4(CC3)OCCO4)c(C)o2)c1` (stereo not given) it was “inactive”; in that of `CN(C)CCC=C1c2ccccc2CCc2ccccc21`, 7.94 µM (active). `NCC#Cc1ccccc1`: the AC50 entry was “inactive”. The same measure, in the same setting: in the case of `NCCc1c[nH]c2ccc(O)cc12` it was “inactive”; in that of `CCc1ccc(CCN2CCCCC2)nc1`, 1.58 µM (active). Same read-out and setting: in the case of `C[C@]12CC[C@H](O)C[C@@H]1CC[C@H]1[C@H]2CC[C@]2(C)C(=O)CC[C@@H]12` it was “inactive”. Turning to `COc1cc2c(cc1OC)[C@@]13CCN4C=C5CCO[C@H]6CC(=O)N2[C@@H]1[C@@H]6[C@H]5C[C@H]43`, the activity, negative = inhibition was 9.01% [at 11.4 µM] (inactive). Turning to `O=C(c1ccco1)N1CCC[C@@]2(CCN(Cc3ccncc3)C2)C1`, the concentration at half-maximal activity (AC50) was 12.6 µM (active).

Regarding `CN1CC[C@@]23c4ccccc4N[C@H]1[C@]21CCN(C)[C@@H]3Nc2ccccc21`, the activity, negative = inhibition is -7.44% [at 25.6 µM] (inactive). `CNC[C@H](O)c1ccc(OC(=O)C(C)(C)C)c(OC(=O)C(C)(C)C)c1`: the AC50 entry was “inactive”. Turning to `CCC1=C(C[C@H]2NCCc3cc(OC)c(OC)cc32)C[C@H]2c3ccccc3CCN2C1`, the half-maximal activity concentration (AC50) was 0.316 µM (active). Same read-out and setting: the value for `CC[C@@]1(O)C(=O)OCc2c1cc1n(c2=O)Cc2cc3ccccc3nc2-1` was “inactive”; that for `COc1cc(/C=N/NC(=O)CN2CC(c3ccccc3)CC2=O)ccc1OC(=O)N(C)C` (stereo not given) was “inactive”; that for `c1ccc(C2CC2)c(OCC2=NCCN2)c1` was 25.1 µM (active) and 5.01 µM (active). With `O=C(O)[C@@H]1[C@H](C(=O)O)[C@]2(Cl)C(Cl)=C(Cl)[C@@]1(Cl)C2(Cl)Cl`, the activity, negative = inhibition is -8.74% [at 11.4 µM] (inactive).

On to `C[C@H]1CC[C@@]2(NC1)O[C@@H]1C[C@H]3[C@@H]4CC[C@@H]5C[C@@H](O)CC[C@@]5(C)[C@@H]4CC[C@]3(C)[C@@H]1[C@@H]2C`, for which the activity, negative = inhibition was -1.98% [at 25.6 µM] (inactive).

For the molecule `CC(C)COC(=O)OCN1C(=O)CN(CCN2CC(=O)N(COC(=O)OCC(C)C)C(=O)C2)CC1=O`, the AC50 entry is “inactive”. Same read-out and setting: the value for `c1ccc2sc(C3(N4CCCCC4)CCCCC3)cc2c1` was 12.6 µM (active) and 3.16 µM (active). As to `O=P(O)(O)CCP(=O)(O)O`, the activity, negative = inhibition was 10.1% [at 11.4 µM] (inactive). Regarding `NC(N)=NC(=O)c1nc(Cl)c(N)nc1N`, the AC50 result was “inactive”. For `CC[N@+]1(C)CCC[C@@H](OC(=O)C(O)(c2ccccc2)c2ccccc2)C1`, the AC50 was 5.01 µM (active). Turning to `O=C(O)CN1CCN(CC(=O)O)CC(=O)[O][Hg][O]C(=O)C1`, the AC50 is 3.16 µM (active). On the same count and under the same terms, the value for `C=C(C)CN1CC[C@@]23c4c5ccc(O)c4O[C@H]2c2[nH]c4ccccc4c2C[C@]3(O)[C@@H]1C5` was “inactive”; that for `O=C(Oc1ccccc1)N1CCC2(CCN(Cc3nccs3)CC2)CC1` was “inactive”; that for `N#CCCN` was “inactive”.

Regarding `c1ccc(CCN2CCCCCC2)nc1`, the activity, negative = inhibition was -18.4% [at 11.4 µM] (inactive). Take `NCCc1ccc(O)cc1`: the AC50 result was “inactive”. In the case of `O=C(CCCC1=NS(=O)(=O)c2ccccc2N1)N1CCC2(CC1)OCCO2`, the AC50 entry was “inactive”. Consider `c1ccc2nc(N3CCNCC3)ccc2c1`, for which the AC50 result was “inactive”.

Consider `CC(C)NP(=O)(NC(C)C)OP(=O)(NC(C)C)NC(C)C`, for which the AC50 result is “inactive”. The same measure, in the same setting: in the case of `N=C1c2ccccc2CN1NC(=O)c1ccc(F)cc1` it was 1.26 µM (active); in that of `C[C@]12CC[C@H](O)C[C@@H]1CC[C@H]1[C@H]2CC[C@]2(C)[C@H](C(=O)CO)CC[C@@H]12`, “inactive”; in that of `N[C@@H](Cn1cc(I)c(=O)[nH]c1=O)C(=O)O`, “inactive”. On the same count and under the same terms, in the case of `CNC(=S)NC1CC2CCCC(C1)N2CC(C)C` (stereo not given) it was 5.01 µM (active); in that of `NCCSC(c1ccccc1)c1ccccc1`, 0.794 µM (active). As to `CN1C2CCC1CC(OC(=O)c1ccc(Cl)cc1)C2` (stereo not given), the AC50 was 0.224 µM (active). Still for that read-out and setting: the value for `CC(C)n1cnc2c(C(=O)N[C@H]3CN4CCC3CC4)cc(Cl)cc21` was “inactive”. `C[C@H]1[C@H](NC(=O)/C(=N/OC(C)(C)C(=O)O)c2csc(N)n2)C(=O)N1S(=O)(=O)O` (stereo in doubt): the AC50 result was “inactive”. On the same count and under the same terms, the value for `Cc1cc(C(C)(C)C)cc(C)c1CC1=NCCN1` was 31.6 µM (active) and 3.98 µM (active). Consider `c1cncc(CNc2cc(-c3ccc4c(c3)OCO4)ncn2)c1`, for which the AC50 is 20 µM (active).

As to `N[C@@H](Cn1ccc(=O)n(Cc2ccc(C(=O)O)cc2)c1=O)C(=O)O`, the AC50 entry was “inactive”.

Consider `OCc1cnc[nH]1`, for which the AC50 result was “inactive”. On the same count and under the same terms, in the case of `CCCCC/C=C\C/C=C\C/C=C\C/C=C\CCCC(=O)NCC(=O)O` it was “inactive”. Turning to `[N-]=[N+]=CC(=O)CC[C@H](N)C(=O)O`, the activity, negative = inhibition is -11.2% [at 11.4 µM] (inactive). Regarding `C=CCO[C@@H](Cn1ccnc1)c1ccc(Cl)cc1Cl`, the concentration at half-maximal activity (AC50) is 5.01 µM (active). Consider `O=C(C1CC(=O)N(C2CCCC2)C1)N1CCC2(CC1)OCCO2` (stereo not given), for which the AC50 entry was “inactive”. Take `O=[N+]([O-])O[C@H]1CO[C@H]2[C@H]1OC[C@@H]2O[N+](=O)[O-]`: the AC50 entry was “inactive”. On the same count and under the same terms, the value for `CC(=O)OCC1=C(C(=O)O)N2C(=O)[C@@H](N)[C@@H]2SC1` was “inactive”; that for `NC(=NCCc1ccc(I)cc1)SCCCc1cnc[nH]1` was “inactive”.
